High-throughput results from PubChem BioAssay.
The list is a sample of the results.
aSyn 5UTR act: Activators via SNCA 5'UTR binding, MLPCN. activity score, % (tested at 7.5 µM), hits read low. alpha-synuclein 5'UTR reporter, activators screen. AID 1814. 7.1% of 300,000 active; in the data active = activity score below about -60%
Numbers without * were called inactive.

SMILES | aSyn 5UTR act
C/C(=N\Nc1ccc(C(F)(F)F)cn1)c1ccncc1 | -148*
CC(=O)Nc1ccc2nc(C3CC3)n(Cc3ccc(Cl)cc3)c(=O)c2c1 | -165*
COc1ccc(Cl)cc1C(=O)O/N=C(\N)c1ccccn1 | -159*
COc1cccc(-c2cc(=O)c3cc(NC(=O)c4ccccc4)ccc3[nH]2)c1 | 82
COc1cc(OC)cc(C(=O)Nc2nc3ccc(S(C)(=O)=O)cc3s2)c1 | -149*
Cc1csc(SCC(=O)Nc2sccc2C(N)=O)n1 | -110*
CC1CCCN(C(=O)CSc2nnc(-c3cccs3)o2)C1 (stereo not drawn) | -79*
Cc1ccc(C)c(S(=O)(=O)NC(C)C(=O)Nc2ccc(-c3nc4ccccc4s3)cc2)c1 (stereo not drawn) | -108*
COCC(C)Nc1ncnc2c1cnn2-c1ccc(Cl)cc1 (stereo not drawn) | -132*
CCC1CCc2sc(C(=O)NCc3ccccn3)cc2C1 (stereo not drawn) | -92*
COc1ccc(Cn2c(C3CC3)nc3ccc(NC(=O)C4CC4)cc3c2=O)cc1 | -280*
COc1ccccc1C(=O)N(C)c1nnc(-c2ccccc2)s1 | -117*
COc1cc(/C=C/c2ccc3cccc(O)c3n2)cc(Cl)c1OC | -88*
CCOC(=O)c1cc2c(nc1N)CC(C)(CC)OC2 (stereo not drawn) | -101*
CN(C)c1ccc(Nc2ncnc3ccc(Br)cc23)cc1 | -72*
CCN(CCn1cccn1)C(=O)CCc1nnc(-c2ccccc2)o1 | -73*
COc1cccc(/C=N/NC(=O)c2cccs2)c1 | -137*
c1csc(-c2nc3c4ccccc4c4ccccc4c3[nH]2)c1 | -73*
Cc1cccc(N(C(=O)c2nsc(Cl)c2Cl)C(C(=O)NC2CCCC2)c2ccc(O)cc2)c1 (stereo not drawn) | -82*
CCN1/C(=C/c2sc(-c3ccccc3C)c[n+]2C)Sc2ccccc21 | 94
Cc1nc(NC(C)C)c2cnn(CCc3ccccc3)c2n1 | -133*
CCSc1nnc2nc3[nH]c4c(C)cccc4c3nn12 | -147*
CCOC(=O)Nc1nnc(/C=C/c2ccc(OC)cc2)s1 | -94*
Brc1cccc(Nc2nc(-c3cccnc3)cs2)c1 | -150*
Cc1ccccc1C(=O)NCCSc1ccccc1 | -111*
SMILES | aSyn 5UTR act
O=C(Oc1ccc(/C=N/NC(=O)c2ccccn2)cc1)c1cccc(F)c1 | -116*
COc1ccc(-c2csc(Nc3ncccc3C)n2)cc1OC | -172*
CN(CCc1ccccc1)C(=O)c1cc(COc2ccc(F)cc2Cl)on1 | -82*
Cn1c(=O)c(C(=O)NCC2CCCO2)c(O)c2ccccc21 (stereo not drawn) | -67*
CC(C)Oc1ccccc1C1CC(=O)Nc2cc3c(cc21)OCCO3 (stereo not drawn) | 73
O=C1/C(=C/Nc2ccc3c(c2)OCO3)CCc2ccccc21 | 96
CC(O)CNc1ncnc2cc(-c3ccc(F)cc3)sc12 (stereo not drawn) | -62*
COc1ccc(-c2cc(-c3ccc(OC)cc3)[nH]n2)cc1 | -155*
Fc1ccccc1CSc1nnc(-c2cccs2)o1 | -128*
C=CCn1c(=N)n(CC(=O)c2cccc([N+](=O)[O-])c2)c2ccccc21 | -77*
C=CCNC(=O)c1cc(-c2ccc(Br)cc2)on1 | -101*
O=C(CN1C(=O)c2ccccc2S1(=O)=O)c1ccccc1Cl | 101
CC(C)[C@H](NC(=O)c1cccc(S(=O)(=O)N2CCOCC2)c1)C(=O)Nc1nc2ccccc2s1 | -72*
CCCCCc1ccc(-c2ccc(OC)cc2)nc1 | -123*
O=c1oc(-c2ccccc2)nc2sc3c(c12)CCCC3 | -103*
Cc1occc1C(=O)O/N=C(\N)c1ccc(Cl)cc1 | -71*
CC(C)C(O)C1CCN(Cc2nc(-c3cccs3)no2)CC1 (stereo not drawn) | -108*
Cc1cc(C)c2c(N)c(C(=O)Nc3ccccc3Br)sc2n1 | -133*
O=C(N/N=C/c1ccccc1)c1ccco1 | -107*
COC(=O)c1ccc2nc(-c3ccc4c(c3)OCO4)cn2c1 | 95
Clc1ccc(-c2csc(N3CCOCC3)n2)cc1 | -140*
COC(=O)N/N=C\c1ccc(-c2cc(Cl)c(Cl)cc2Cl)o1 | 54
N/C(=N\O)c1ccc(NC(=O)c2ccc(Br)o2)cc1 | -67*
CC(C)(C)C1CCc2c(sc(NC(=O)c3cccs3)c2C(N)=O)C1 (stereo not drawn) | -158*
CC1(C)Cc2c(c(N3CCOCC3)nc3snc(N)c23)CO1 | -169*
COc1cccc(C(NC(C)=O)c2ccc3cccnc3c2O)c1 (stereo not drawn) | 72
